Results filed as inconclusive are left out. Calls of active or inactive are those of the source. Calls come from the whole dose curve; as a rule, active = well fitted curve in the direction sought with a large enough effect; inconclusive = small, poorly fitted or top-dose-only effect, or another doubt; inactive = no such curve, though single readings can be large or run the other way.
Target: Vasopressin V1b receptor (Homo sapiens) (UniProt P47901)
Experiment: Counterscreen Concentration-Response Assay for Antagonists of the Neuropeptide S Receptor: Vasopressin Receptor Calcium Signal Transduction
Settings: CHO-AVPR1B, vasopressin-stimulated calcium fluorescence, FDSS
Procedure, shortened: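 CHO cells stably expressing human AVPR1B, calcium-dye loaded, were given compound, then stimulated with 60 nM vasopressin in HBSS/0.1% BSA. Peak kinetic fluorescence was normalized to DMSO and no-signal controls; AC50 from Hill fits.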

Vasopressin V1b receptor (Homo sapiens), sequence (P47901 whole entry, looked up): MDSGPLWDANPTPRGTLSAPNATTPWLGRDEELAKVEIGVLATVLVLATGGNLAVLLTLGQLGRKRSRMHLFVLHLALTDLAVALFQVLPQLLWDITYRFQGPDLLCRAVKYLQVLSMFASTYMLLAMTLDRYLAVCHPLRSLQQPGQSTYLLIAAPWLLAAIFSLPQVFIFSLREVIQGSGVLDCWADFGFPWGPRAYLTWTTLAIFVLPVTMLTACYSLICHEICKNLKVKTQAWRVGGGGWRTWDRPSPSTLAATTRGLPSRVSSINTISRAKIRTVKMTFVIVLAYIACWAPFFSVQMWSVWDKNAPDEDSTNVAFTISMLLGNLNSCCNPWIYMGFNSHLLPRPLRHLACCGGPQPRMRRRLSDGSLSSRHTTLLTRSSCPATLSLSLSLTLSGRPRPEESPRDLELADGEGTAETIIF

Q: For COc1ccc(C2c3c(ncn(CCN4CCOCC4)c3=N)Oc3ccc4ccccc4c32)cc1OC (stereo unspecified), which max response is on record?
A: Its max response is -15.6% (inactive).

Q: How did the max response turn out when COc1cccc(C2c3c(ncn(-c4ccccc4-c4ccccc4)c3=N)Oc3ccc4ccccc4c32)c1 (stereo unspecified) was run?
A: Its max response is 13.8% (inactive).

Q: How did the max response turn out when COc1ccc(C2c3c(nc(C)[nH]c3=O)Oc3ccc4ccccc4c32)cc1OC (stereo unspecified) was run?
A: The max response was -25.8% (inactive).

Q: COc1ccc(C2c3c(N)nc(CCc4ccccc4)nc3Oc3ccc4ccccc4c32)cc1OC (stereo unspecified) was tested. Which max response did it give?
A: The max response was -20.6% (inactive).

Q: Which max response does the source give for COc1cccc(C2c3c(ncn(-c4ccccc4)c3=N)Oc3ccc4ccccc4c32)c1OC (stereo unspecified) here?
A: The max response was -5.77% (inactive).

Q: For Cc1c(P(=S)(c2ccccc2)c2ccccc2)c2ccccc2n1Cc1ccccc1, which max response is on record?
A: The max response was 0.753% (inactive).

Q: How did the max response turn out when COc1ccc(C2c3ccc(OCc4ccccc4)cc3Oc3ncn(CCN4CCOCC4)c(=N)c32)cc1OC (stereo unspecified) was run?
A: The max response was -15.2% (inactive).

Q: Which max response does the source give for COc1cccc(C2c3c(ncn(-c4ccccc4OC)c3=N)Oc3ccc4ccccc4c32)c1 (stereo unspecified) here?
A: Its max response is -19.5% (inactive).

Q: Which max response does the source give for O=C(Nc1ncnc2c1C(c1ccccc1)c1c(ccc3ccccc13)O2)c1ccccc1 (stereo unspecified) here?
A: The max response was 8.3% (inactive).

Q: How did the max response turn out when COc1ccc(C2c3c(nc(CCCc4ccccc4)[nH]c3=O)Oc3ccc4ccccc4c32)cc1OC (stereo unspecified) was run?
A: Its max response is 12% (inactive).

Q: With CCOc1ccc(C2c3c(ncn(-c4ccccc4)c3=N)Oc3ccc4ccccc4c32)cc1OCC (stereo unspecified) as the compound, how does the max response read?
A: Its max response is -23.4% (inactive).

Q: COc1cccc(C2c3c(ncn(-c4cccc(Cl)c4)c3=N)Oc3ccc4ccccc4c32)c1 (stereo unspecified) was tested. Which max response did it give?
A: The max response was -5.71% (inactive).

Q: How did the max response turn out when N=c1c2c(ncn1-c1ccccc1)Oc1ccc3ccccc3c1C2c1ccc2c(c1)CCO2 (stereo unspecified) was run?
A: The max response was -13.6% (inactive).

Q: Which max response does the source give for COc1ccc(C2c3c(ncn(Cc4ccccc4)c3=N)Oc3ccc4ccccc4c32)cc1OC (stereo unspecified) here?
A: The max response was -10.2% (inactive).

Q: With O=C(Cc1ccccc1)Nc1ncnc2c1C(c1ccccc1)c1c(ccc3ccccc13)O2 (stereo unspecified) as the compound, how does the max response read?
A: Its max response is 7.19% (inactive).

Q: Which max response does the source give for COc1cccc(C2c3c(ncn(Cc4cccs4)c3=N)Oc3ccc4ccccc4c32)c1 (stereo unspecified) here?
A: Its max response is 22.2% (inactive).

Q: How did the max response turn out when COc1cccc(C2C(C#N)=C(NC(=O)CCc3ccccc3)Oc3ccc4ccccc4c32)c1 (stereo unspecified) was run?
A: Its max response is 10.7% (inactive).

Q: With COc1ccc(C2c3ccc4ccccc4c3Oc3ncn(CCN4CCOCC4)c(=N)c32)cc1OC (stereo unspecified) as the compound, how does the max response read?
A: Its max response is -8.9% (inactive).

Q: How did the max response turn out when COc1cccc(C2c3c(ncn(-c4cccc(Br)c4)c3=N)Oc3ccc4ccccc4c32)c1 (stereo unspecified) was run?
A: The max response was -12.3% (inactive).

Q: How did the max response turn out when COc1cccc(C2c3c(ncn(-c4ccccc4C)c3=N)Oc3ccc4ccccc4c32)c1 (stereo unspecified) was run?
A: The max response was -2.54% (inactive).

Q: COc1cccc(C2c3c(ncn(-c4ccccc4C(C)(C)C)c3=N)Oc3ccc4ccccc4c32)c1 (stereo unspecified) was tested. Which max response did it give?
A: Its max response is 9.94% (inactive).

Source: PubChem BioAssay AID2570 (National Center for Advancing Translational Sciences (NCATS), 2010)
